# Source: PubChem BioAssay
# Unmarked numbers belong to inactive results. For part of these data: Measured potencies and affinities stand elsewhere. Active and inactive are the calls of the source. Unless noted, no rule for the calls is given here.
# How the values were obtained:
# [1] = antimalarial activity against Dd2 strain (AID 2302;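 active = growth inhibition above 50% at the single 2 µM test dose, taken to imply half-maximal potency below 2 µM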;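 also: 0% = DMSO untreated growth and 100% = chloroquine plus artemisinin killed control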); settings: P. falciparum Dd2 in RBCs, LDH growth readout, 72 h; at 2 µM; hits give high values
# [2] = human hepatoma cell viability loss – ATP luminescence, cytotoxicity control for P. falciparum antimalarial project, primary screen (AID 2303;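 active = inhibition above 50%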;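 also: 0% = DMSO wells and 100% = digitonin-killed cells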); settings: HepG2 viability, 24-48 h, at 10 µM, hits give high values
# [3] = molecular target: L-lactate dehydrogenase (Plasmodium falciparum (isolate CDC / Honduras)) (UniProt Q27743); test: PfLDH activity inhibition – cell lysate, 3D7 strain, counter-screen for P. falciparum growth inhibition project (AID 2304);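 also: 0% = vehicle and 100% = reference inhibitor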; settings: P. falciparum 3D7 crude extract, LDH APAD/NBT absorbance; at 2 µM; hits give high values
# [4] = inhibition of 3D7 malaria parasite growth – strain 3D7 (AID 2306);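 also: 0% = DMSO wells and 100% = chloroquine plus artemisinin control wells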; settings: P. falciparum 3D7 erythrocytic growth, LDH absorbance, 72 h; at 2 µM; hits give high values
# [5] = molecular target: Calcium-dependent protein kinase 1 (Plasmodium falciparum (isolate 3D7)) (UniProt P62344); test: PfCDPK1 kinase inhibitors, biochemical, TCAMS library (AID 1159585; cut-off not given, nearly all actives have IC50 up to about 0.98 µM;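 also: inhibitors leave more ATP so luminescence rises with inhibition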); settings: recombinant PfCDPK1, Kinase-Glo ATP depletion luminescence
# [6] = molecular target: Plasmodium falciparum protein kinase 6 (PK6, PF3D7_1337100) (UniProt Q8IDW1); test: PfPK6 kinase inhibitors, biochemical, TCAMS library (AID 1159586); settings: recombinant PfPK6, Kinase-Glo ATP depletion luminescence
# [7] = molecular target: Protein kinase 7 (PK7), Plasmodium falciparum 3D7 (PF3D7_0213400) (UniProt Q7YTF7); test: inhibition of Plasmodium PK7 catalytic activity – biochemical, TCAMS antimalarial set, Kinase-Glo luminescence (AID 1159587); settings: recombinant PfPK7, Kinase-Glo ATP depletion luminescence
# [8] = molecular target: Calcium-dependent protein kinase 4 (Plasmodium falciparum (isolate 3D7)) (UniProt Q8IBS5); test: PfCDPK4 kinase inhibitors, biochemical, TCAMS library (AID 1159588; cut-off not given, nearly all actives have IC50 up to about 0.91 µM); settings: recombinant PfCDPK4, Kinase-Glo ATP depletion luminescence
# Calcium-dependent protein kinase 4 (Plasmodium falciparum (isolate 3D7)), sequence (Q8IBS5 whole entry, looked up): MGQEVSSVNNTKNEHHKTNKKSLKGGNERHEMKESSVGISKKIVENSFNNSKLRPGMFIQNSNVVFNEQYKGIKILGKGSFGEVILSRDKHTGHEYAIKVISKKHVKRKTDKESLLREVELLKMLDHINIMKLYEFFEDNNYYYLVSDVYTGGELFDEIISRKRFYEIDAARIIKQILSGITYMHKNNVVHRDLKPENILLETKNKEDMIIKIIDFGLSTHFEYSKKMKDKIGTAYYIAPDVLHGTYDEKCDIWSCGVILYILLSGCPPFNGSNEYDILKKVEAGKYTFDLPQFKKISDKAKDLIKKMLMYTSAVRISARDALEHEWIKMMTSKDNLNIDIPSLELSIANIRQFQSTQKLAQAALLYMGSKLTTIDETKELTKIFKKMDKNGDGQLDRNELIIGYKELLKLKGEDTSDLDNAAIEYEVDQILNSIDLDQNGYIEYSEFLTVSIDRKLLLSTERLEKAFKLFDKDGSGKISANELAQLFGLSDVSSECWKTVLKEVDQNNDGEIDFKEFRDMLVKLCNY
# Plasmodium falciparum protein kinase 6 (PK6, PF3D7_1337100), sequence (Q8IDW1 1-305): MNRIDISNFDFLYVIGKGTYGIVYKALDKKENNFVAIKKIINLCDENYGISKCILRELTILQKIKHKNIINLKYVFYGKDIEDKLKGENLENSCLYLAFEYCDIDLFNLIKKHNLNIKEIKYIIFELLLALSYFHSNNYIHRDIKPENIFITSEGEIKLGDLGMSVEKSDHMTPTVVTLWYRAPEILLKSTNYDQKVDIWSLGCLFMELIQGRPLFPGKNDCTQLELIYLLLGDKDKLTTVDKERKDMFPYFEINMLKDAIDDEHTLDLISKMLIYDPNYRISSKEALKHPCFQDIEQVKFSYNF
# L-lactate dehydrogenase (Plasmodium falciparum (isolate CDC / Honduras)), sequence (Q27743 whole entry, looked up): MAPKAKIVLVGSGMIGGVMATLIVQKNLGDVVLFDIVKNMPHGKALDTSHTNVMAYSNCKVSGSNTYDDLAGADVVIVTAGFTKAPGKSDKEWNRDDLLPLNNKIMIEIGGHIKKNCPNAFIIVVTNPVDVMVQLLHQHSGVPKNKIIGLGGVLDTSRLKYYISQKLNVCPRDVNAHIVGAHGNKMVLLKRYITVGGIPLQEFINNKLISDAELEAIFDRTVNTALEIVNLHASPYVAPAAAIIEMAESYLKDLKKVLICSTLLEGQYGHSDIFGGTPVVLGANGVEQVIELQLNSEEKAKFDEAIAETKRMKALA
# Calcium-dependent protein kinase 1 (Plasmodium falciparum (isolate 3D7)), sequence (P62344 whole entry, looked up): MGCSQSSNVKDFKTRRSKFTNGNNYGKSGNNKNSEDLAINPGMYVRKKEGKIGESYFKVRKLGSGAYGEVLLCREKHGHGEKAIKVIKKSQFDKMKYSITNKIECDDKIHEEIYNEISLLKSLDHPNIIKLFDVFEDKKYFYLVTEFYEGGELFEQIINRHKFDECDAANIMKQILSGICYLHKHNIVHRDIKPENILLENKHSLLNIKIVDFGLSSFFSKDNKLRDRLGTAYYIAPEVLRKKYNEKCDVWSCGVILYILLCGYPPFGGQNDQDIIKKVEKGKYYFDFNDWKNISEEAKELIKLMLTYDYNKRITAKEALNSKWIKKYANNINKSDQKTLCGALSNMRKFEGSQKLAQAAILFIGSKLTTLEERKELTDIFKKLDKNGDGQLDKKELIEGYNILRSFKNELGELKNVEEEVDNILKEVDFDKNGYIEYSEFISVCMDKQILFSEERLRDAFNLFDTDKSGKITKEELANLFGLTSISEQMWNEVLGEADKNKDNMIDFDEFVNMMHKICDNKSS
# Protein kinase 7 (PK7), Plasmodium falciparum 3D7 (PF3D7_0213400), sequence (Q7YTF7 1-343): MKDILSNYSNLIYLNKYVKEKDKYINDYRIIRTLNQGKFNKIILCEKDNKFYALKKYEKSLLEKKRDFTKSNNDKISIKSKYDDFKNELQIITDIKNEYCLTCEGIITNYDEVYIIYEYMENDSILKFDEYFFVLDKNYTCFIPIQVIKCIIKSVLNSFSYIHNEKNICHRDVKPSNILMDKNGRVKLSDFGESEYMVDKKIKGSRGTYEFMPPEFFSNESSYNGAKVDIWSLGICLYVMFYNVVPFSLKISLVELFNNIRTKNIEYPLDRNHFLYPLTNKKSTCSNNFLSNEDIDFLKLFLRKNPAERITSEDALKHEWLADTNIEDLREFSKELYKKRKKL
Compound,growth inhibition [1],inhibition [2],inhibition [3],growth inhibition [4],outcome [5],outcome [6],outcome [7],outcome [8]
Cc1cc(Nc2ccc3c(c2)CCC3)n2ncnc2n1,48%,4%,-2%,86% (active),inactive,inactive,inactive,inactive
CC(Sc1n[nH]c(-c2cccs2)n1)C(=O)c1c[nH]c2ccccc12 (stereo not drawn),58% (active),-8%,6%,94% (active),inactive,inactive,inactive,inactive
Cc1cccc(-c2ccc3c(c2)CC(NCc2cccc(-n4ccnc4)c2)C3)c1 (stereo not drawn),49%,11%,0%,101% (active),inactive,inactive,inactive,inactive
N#Cc1ccc(N[C@@H](CC2CCCCC2)C(=O)Nc2ccc(-c3ccccc3)cc2)c2ccccc12,99% (active),34%,-8%,100% (active),inactive,inactive,inactive,inactive
COc1cc(NC(=O)/C=C/c2ccccc2OC(F)(F)F)cc(OCCN2CCN(CCN3CCOCC3)CC2)c1,25%,20%,-1%,98% (active),inactive,inactive,inactive,inactive
COc1ccc2nc(C)cc(NN=Cc3ccccc3[N+](=O)[O-])c2c1,99% (active),2%,-2%,101% (active),inactive,inactive,inactive,inactive
N#Cc1ccc(-c2ccc(C(=O)NC3CCN(CCN4CCC(c5cn(CCO)c6ccccc56)CC4)CC3)cc2)cc1,79% (active),30%,-2%,100% (active),inactive,inactive,inactive,inactive
O=C(c1cc2cccc([N+](=O)[O-])c2[nH]1)N1CCC(CCN2CCC(c3c[nH]c4ccccc34)CC2)CC1,24%,45%,1%,89% (active),inactive,inactive,inactive,inactive
CC(C)C(NC(=O)c1c(F)cccc1F)C(=O)Nc1ccc(Cc2nc3ccccc3s2)cc1 (stereo not drawn),55% (active),0%,6%,86% (active),inactive,inactive,inactive,inactive
CCOc1ccc2nc3cc([N+](=O)[O-])ccc3c(N)c2c1,100% (active),67% (active),3%,99% (active),inactive,inactive,inactive,inactive
Cc1cc(F)ccc1Nc1nc(N(C)c2ccccc2)c2cc(OCCCN(C)C)ccc2n1,49%,31%,4%,100% (active),inactive,inactive,inactive,inactive
Cc1[nH]nc2cc(Nc3ccnc(Nc4ccc(CN5CCOCC5)cc4)n3)ccc12,5%,22%,-4%,97% (active),inactive,inactive,inactive,inactive
O=C(Nc1ccc2c(c1)CNCC2)c1ccc(-c2ccc(Cl)cc2)cc1,28%,52% (active),6%,96% (active),inactive,inactive,inactive,inactive
COc1ccc2ccc(F)c(CCN3CCC(NCc4cc5c(cn4)OCCO5)CC3)c2n1,36%,15%,3%,96% (active),inactive,inactive,inactive,inactive
O=C(Nc1ccc(Cn2ncc(N3CCCNCC3)c(Cl)c2=O)cc1)Nc1cc(Cl)cc(Cl)c1,17%,3%,3%,91% (active),inactive,inactive,inactive,inactive
O=C(CNC(=O)c1ccc(O)cc1)Nc1cccc(-c2cccc(-c3nc4ccc(C(F)(F)F)cc4[nH]3)c2)c1,28%,63% (active),5%,96% (active),inactive,inactive,inactive,inactive
O=C(/C=C/c1ccc(I)cc1)NCCCCCN1CCC(c2c[nH]c3ccccc23)CC1,2%,43%,-4%,95% (active),inactive,inactive,inactive,inactive
O=C(/C=C/c1ccc(Cl)c(Cl)c1)NCCCCCN1CCC(NC(=O)Nc2ccc(Cl)c(C(F)(F)F)c2)CC1,19%,76% (active),-1%,99% (active),inactive,inactive,inactive,inactive

Compound,growth inhibition [1],inhibition [2],inhibition [3],growth inhibition [4],outcome [5],outcome [6],outcome [7],outcome [8]
CCCN(CCC)C(=O)c1cc(C(=O)N[C@@H](Cc2ccccc2)[C@H](O)CNCc2cccc(C(F)(F)F)c2)cc(N2CCCCS2(=O)=O)c1,74% (active),-5%,3%,99% (active),inactive,inactive,inactive,inactive
COc1ccc(CNCc2ccc(F)cc2)cc1-c1ccc(S(=O)(=O)NCCN2CCCC2)s1,65% (active),61% (active),-1%,101% (active),inactive,inactive,inactive,inactive
Cc1cc(CN2CCCN(c3ccc4c(c3)CCN(Cc3ccc(-c5ncc[nH]5)cc3)CC4)CC2)n(C)n1,8%,5%,5%,86% (active),inactive,inactive,inactive,inactive
Cc1cccc(Nc2nccc(NCC(O)c3cccc(C(F)(F)F)c3)n2)c1 (stereo not drawn),94% (active),25%,-2%,100% (active),inactive,inactive,inactive,inactive
O=C(Cn1nc(Br)nc1[N+](=O)[O-])NCC1CCCCC1,57% (active),-8%,-5%,96% (active),inactive,inactive,inactive,inactive
CC(C)c1ccc(CN2CCC(NC(=O)c3ccc(-c4cccc(Cl)c4)s3)CC2)cc1,6%,50% (active),3%,82% (active),inactive,inactive,inactive,inactive
OCc1ccc(-c2cncc(Nc3ccc(F)c(Cl)c3)c2)cc1,99% (active),2%,-2%,92% (active),inactive,inactive,inactive,inactive
CCOC(=O)C(CO)NC(=O)c1ccc([N+](=O)[O-])o1 (stereo not drawn),2%,-5%,8%,96% (active),inactive,inactive,inactive,inactive
O=C(NCC1Cc2cc(Oc3ccccc3)ccc2O1)c1ccc([N+](=O)[O-])o1 (stereo not drawn),81% (active),83% (active),-3%,88% (active),inactive,inactive,inactive,inactive
C=C[C@]1(C)C[C@@H](OC(=O)NC(=O)C2CCN(C(=O)CSc3ccccc3)CC2)[C@]2(C)[C@H](C)CC[C@]3(CCC(=O)[C@H]32)[C@@H](C)[C@@H]1O,74% (active),-3%,1%,93% (active),inactive,inactive,inactive,inactive
CC(=O)c1ccc(NC(=O)Nc2ccc(N(C)c3ccnc(NC4CC4)n3)cc2)cc1,60% (active),59% (active),1%,100% (active),inactive,inactive,inactive,inactive
COc1ccc2nccc([C@@H](O)CN3CCC(NCc4ccc5nc[nH]c(=O)c5c4)CC3)c2c1,4%,12%,-13%,99% (active),inactive,inactive,inactive,inactive
CCCCN1CCN(CCCCNc2c3ccccc3nc3ccccc23)CC1,5%,27%,4%,100% (active),inactive,inactive,inactive,inactive
Cc1cccc2[nH]c(-c3ccc(-c4cccc(NC(=O)CN5CCN(C)CC5)c4)s3)nc12,51% (active),7%,-3%,96% (active),inactive,inactive,inactive,inactive
Cc1cccc(NC(=O)c2ccc(C(=O)NC3CCN(CC4CCCCC4)CC3)cc2)c1,18%,14%,-1%,95% (active),inactive,inactive,inactive,inactive
Cc1cccc2[nH]c(-c3cccc(-c4ccc(CN5CCN(CCO)CC5)cc4)c3)nc12,63% (active),12%,-4%,101% (active),inactive,inactive,inactive,inactive
Cc1ccc2c(NN=Cc3cccc(Cl)c3)cc(C)nc2c1,52% (active),50% (active),-2%,96% (active),inactive,inactive,inactive,inactive
COc1cccc(Nc2nc(Nc3cccc(C#N)c3)cc(C(F)(F)F)n2)c1,45%,15%,3%,99% (active),inactive,inactive,inactive,inactive
